# Measured values as given in article PMC7862700, “An all-to-all approach to the identification of sequence-specific readers for epigenetic DNA modifications on cytosine”.
# Experiments:
# Assay in all cases: DAPPL (digital affinity profiling via proximity ligation, sequencing); 10 mM Tris-HCl pH 7.5, 50 mM NaCl, 1 mM DTT, 4% glycerol, room temperature, 30 min; GST-TFs on glutathione beads, 16-mer random dsDNA library, 0.1% formaldehyde crosslink after washing; high values mean tight binding
# FEV = target: T1, FEV (Homo sapiens, UniProt Q99581 1-238); conditions: protein: recombinant; tags: N-terminal GST; dsDNA, one strand shown
# T1 sequence: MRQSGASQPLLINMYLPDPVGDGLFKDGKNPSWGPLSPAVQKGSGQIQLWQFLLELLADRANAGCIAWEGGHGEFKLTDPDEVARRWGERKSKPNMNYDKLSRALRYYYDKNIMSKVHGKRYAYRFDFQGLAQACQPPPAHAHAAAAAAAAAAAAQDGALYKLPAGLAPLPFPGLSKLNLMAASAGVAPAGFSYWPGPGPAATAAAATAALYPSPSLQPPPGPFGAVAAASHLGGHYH
# Method in brief: (§1)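 Beads coated with glutathione captured GST-fused human transcription factors that had been expressed in yeast, and the factors were then given DNA barcodes and pooled with a tag-only sample. The pools were incubated with 200 nmole of a random double-stranded 16-mer DNA library in Tris/NaCl/DTT/glycerol buffer for 30 min at room temperature, washed, crosslinked with 0.1% formaldehyde and proximity-ligated with BsaI/T4 ligase at 37 °C for 1 h. PCR amplification and Illumina NextSeq500 sequencing came last. Binding signal is each hexamer's read frequency for a factor divided by its frequency for the tag-only sample.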
# ETV5 = ETV5 (Homo sapiens, UniProt P41161 1-510); conditions: protein: recombinant; tags: N-terminal GST; dsDNA, one strand shown
# ETV5, sequence (P41161 whole entry): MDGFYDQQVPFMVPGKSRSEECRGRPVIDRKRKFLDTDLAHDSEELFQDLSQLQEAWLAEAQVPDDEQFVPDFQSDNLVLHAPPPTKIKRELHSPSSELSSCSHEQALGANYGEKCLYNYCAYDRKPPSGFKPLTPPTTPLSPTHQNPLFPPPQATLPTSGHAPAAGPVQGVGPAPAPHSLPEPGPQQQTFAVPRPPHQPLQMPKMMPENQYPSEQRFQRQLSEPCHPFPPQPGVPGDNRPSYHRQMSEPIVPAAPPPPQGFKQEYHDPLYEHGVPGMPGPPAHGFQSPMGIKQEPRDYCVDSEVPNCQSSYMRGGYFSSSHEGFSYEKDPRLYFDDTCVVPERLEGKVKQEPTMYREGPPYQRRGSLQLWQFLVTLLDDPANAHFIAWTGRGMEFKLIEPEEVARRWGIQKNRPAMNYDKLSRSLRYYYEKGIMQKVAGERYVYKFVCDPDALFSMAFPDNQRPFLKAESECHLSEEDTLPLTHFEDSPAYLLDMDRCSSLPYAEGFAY
# Method in brief: as §1
# HSF1 = HSF1 (Homo sapiens, UniProt Q00613 1-529); conditions: protein: recombinant; tags: N-terminal GST; chain copies: 3; dsDNA, one strand shown
# HSF1, sequence (Q00613 whole entry): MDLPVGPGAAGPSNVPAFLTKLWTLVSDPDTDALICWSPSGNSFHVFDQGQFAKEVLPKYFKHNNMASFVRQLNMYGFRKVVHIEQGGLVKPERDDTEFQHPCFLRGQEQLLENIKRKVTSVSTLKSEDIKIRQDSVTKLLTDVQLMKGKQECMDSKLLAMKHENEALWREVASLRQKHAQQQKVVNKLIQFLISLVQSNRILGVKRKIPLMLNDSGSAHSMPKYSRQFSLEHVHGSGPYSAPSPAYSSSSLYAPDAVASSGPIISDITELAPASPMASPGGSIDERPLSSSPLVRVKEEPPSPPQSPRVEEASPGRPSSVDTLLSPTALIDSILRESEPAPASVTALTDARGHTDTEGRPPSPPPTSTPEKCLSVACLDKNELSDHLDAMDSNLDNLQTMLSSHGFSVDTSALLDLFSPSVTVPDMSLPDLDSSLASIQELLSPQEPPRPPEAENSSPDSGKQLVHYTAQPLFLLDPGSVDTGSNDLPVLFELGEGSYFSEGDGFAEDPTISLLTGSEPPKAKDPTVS
# Method in brief: as §1
# SPIC = target: T2, SPIC (Homo sapiens, UniProt Q8N5J4 1-248); conditions: protein: recombinant; tags: N-terminal GST; dsDNA, one strand shown
# T2 sequence: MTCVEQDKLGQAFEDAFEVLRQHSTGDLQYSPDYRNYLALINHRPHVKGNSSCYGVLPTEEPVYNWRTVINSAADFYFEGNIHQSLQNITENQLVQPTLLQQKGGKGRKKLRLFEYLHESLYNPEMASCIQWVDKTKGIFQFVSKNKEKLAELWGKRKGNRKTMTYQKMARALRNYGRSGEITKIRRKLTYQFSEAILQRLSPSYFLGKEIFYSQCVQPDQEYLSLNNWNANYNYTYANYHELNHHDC
# Method in brief: as §1
# ELF4 = ELF4 (Homo sapiens, UniProt Q99607 1-663); conditions: protein: recombinant; tags: N-terminal GST; dsDNA, one strand shown
# ELF4, sequence (Q99607 whole entry): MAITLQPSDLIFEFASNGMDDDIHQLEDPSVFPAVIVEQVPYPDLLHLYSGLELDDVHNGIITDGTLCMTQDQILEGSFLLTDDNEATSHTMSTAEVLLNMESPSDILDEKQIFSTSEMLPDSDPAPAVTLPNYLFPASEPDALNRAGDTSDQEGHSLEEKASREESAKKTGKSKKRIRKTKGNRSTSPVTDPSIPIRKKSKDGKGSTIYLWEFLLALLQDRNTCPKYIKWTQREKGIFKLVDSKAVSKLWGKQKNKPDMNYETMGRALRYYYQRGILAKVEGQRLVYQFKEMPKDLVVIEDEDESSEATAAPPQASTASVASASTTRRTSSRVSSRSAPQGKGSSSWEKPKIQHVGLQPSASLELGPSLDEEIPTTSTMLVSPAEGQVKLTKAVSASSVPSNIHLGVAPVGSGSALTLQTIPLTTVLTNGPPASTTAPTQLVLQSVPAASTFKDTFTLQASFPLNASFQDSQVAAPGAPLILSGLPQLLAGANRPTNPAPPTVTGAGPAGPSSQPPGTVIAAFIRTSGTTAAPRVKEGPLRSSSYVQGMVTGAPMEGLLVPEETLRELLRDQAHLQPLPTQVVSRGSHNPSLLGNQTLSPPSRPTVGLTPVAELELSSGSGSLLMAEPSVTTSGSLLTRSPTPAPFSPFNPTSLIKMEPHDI
# Method in brief: as §1
# ELK4 = target: T3, ELK4 (Homo sapiens, UniProt P28324-2 1-405); conditions: protein: recombinant; tags: N-terminal GST; dsDNA, one strand shown
# T3 sequence: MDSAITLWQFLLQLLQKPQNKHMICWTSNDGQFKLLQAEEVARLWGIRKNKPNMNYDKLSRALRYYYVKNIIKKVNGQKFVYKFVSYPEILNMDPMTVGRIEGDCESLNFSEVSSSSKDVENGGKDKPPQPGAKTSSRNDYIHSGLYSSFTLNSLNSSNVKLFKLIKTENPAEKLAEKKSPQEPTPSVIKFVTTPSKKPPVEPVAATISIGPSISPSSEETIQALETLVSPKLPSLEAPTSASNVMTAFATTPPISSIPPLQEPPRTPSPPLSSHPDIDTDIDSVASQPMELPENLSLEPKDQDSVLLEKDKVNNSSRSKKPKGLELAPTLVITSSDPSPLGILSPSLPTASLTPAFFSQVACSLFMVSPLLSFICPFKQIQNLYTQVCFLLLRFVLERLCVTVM
# Method in brief: as §1
# ETV2 = target: T4, ETV2 (Homo sapiens, UniProt O00321 1-342); conditions: protein: recombinant; tags: N-terminal GST; dsDNA, one strand shown
# T4 sequence: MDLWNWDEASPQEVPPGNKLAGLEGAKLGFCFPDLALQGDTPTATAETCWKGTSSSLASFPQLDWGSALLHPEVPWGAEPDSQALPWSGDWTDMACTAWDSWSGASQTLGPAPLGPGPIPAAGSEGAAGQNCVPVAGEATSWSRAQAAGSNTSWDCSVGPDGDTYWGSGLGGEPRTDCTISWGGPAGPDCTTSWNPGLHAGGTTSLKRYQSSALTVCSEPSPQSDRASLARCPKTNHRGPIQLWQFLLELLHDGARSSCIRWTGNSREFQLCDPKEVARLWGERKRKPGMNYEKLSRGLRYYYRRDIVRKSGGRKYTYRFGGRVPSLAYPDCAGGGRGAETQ
# Method in brief: as §1
# ELF3 = target: T5, ELF3 (Homo sapiens, UniProt P78545 1-371); conditions: protein: recombinant; tags: N-terminal GST; dsDNA, one strand shown
# T5 sequence: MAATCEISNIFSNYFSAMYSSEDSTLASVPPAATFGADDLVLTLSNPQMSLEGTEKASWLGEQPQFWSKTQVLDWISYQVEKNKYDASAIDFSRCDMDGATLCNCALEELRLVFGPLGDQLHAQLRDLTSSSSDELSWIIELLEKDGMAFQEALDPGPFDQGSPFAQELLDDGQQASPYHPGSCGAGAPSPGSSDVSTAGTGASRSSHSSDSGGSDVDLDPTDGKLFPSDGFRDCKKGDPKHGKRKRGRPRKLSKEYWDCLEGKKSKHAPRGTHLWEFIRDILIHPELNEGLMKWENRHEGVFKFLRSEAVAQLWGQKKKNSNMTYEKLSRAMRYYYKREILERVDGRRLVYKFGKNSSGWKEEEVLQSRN
# Method in brief: as §1
# CRX = CRX (Homo sapiens, UniProt O43186 1-299); conditions: protein: recombinant; tags: N-terminal GST; dsDNA, one strand shown
# CRX, sequence (O43186 whole entry): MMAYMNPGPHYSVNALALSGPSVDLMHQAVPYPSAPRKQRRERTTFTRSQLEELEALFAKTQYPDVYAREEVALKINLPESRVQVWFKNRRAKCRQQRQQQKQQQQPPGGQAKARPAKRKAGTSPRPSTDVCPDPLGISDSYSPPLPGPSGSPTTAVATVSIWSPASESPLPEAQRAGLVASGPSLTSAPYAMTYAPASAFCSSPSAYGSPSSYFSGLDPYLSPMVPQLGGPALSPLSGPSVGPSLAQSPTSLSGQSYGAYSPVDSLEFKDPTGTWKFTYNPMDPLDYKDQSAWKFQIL
# Method in brief: as §1
# ETV1 = ETV1 (Homo sapiens, UniProt P50549 1-477); conditions: protein: recombinant; tags: N-terminal GST; dsDNA, one strand shown
# ETV1, sequence (P50549 whole entry): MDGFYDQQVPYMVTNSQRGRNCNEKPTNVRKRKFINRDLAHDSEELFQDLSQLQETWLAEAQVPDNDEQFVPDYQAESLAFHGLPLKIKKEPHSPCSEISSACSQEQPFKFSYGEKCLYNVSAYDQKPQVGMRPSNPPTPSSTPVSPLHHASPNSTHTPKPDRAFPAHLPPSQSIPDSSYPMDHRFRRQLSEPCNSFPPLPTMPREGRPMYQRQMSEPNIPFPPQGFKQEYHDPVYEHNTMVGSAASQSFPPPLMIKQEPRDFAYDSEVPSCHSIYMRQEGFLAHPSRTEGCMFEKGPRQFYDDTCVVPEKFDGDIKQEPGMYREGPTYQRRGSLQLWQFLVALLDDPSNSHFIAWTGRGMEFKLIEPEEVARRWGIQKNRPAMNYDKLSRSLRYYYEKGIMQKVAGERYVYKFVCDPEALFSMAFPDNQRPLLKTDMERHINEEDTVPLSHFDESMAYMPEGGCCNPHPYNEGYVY
# Method in brief: as §1
# ERF = target: T6, ERF (Homo sapiens, UniProt P50548 1-548); conditions: protein: recombinant; tags: N-terminal GST; dsDNA, one strand shown
# T6 sequence: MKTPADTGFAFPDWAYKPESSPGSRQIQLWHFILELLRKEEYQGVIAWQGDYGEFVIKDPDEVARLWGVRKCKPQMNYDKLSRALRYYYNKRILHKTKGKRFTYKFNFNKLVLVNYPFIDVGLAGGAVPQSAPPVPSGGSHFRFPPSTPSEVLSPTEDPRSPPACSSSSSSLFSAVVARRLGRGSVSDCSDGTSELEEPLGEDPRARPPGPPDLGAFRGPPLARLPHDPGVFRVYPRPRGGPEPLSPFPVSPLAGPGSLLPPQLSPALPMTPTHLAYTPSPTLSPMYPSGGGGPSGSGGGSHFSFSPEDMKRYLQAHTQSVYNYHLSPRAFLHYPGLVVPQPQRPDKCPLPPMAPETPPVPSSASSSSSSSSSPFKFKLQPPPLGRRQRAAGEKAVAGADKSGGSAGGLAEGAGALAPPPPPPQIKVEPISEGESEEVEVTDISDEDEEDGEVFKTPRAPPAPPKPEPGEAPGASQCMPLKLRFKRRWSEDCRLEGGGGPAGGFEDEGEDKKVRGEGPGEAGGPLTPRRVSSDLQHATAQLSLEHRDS
# Method in brief: as §1
# ETV3L = target: T7, ETV3L (Homo sapiens, UniProt Q6ZN32 1-361); conditions: protein: recombinant; tags: N-terminal GST; dsDNA, one strand shown
# T7 sequence: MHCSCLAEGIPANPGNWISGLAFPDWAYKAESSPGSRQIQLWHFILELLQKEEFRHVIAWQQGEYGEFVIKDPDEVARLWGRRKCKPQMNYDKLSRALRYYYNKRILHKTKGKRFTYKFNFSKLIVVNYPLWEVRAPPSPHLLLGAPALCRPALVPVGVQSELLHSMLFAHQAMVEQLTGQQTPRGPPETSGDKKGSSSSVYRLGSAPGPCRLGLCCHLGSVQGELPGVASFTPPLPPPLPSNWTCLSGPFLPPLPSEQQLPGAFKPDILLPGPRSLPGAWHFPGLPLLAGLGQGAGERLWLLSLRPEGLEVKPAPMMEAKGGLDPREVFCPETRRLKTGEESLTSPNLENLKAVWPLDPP
# Method in brief: as §1
# ETS2 = target: T8, ETS2 (Homo sapiens, UniProt P15036 1-469); conditions: protein: recombinant; tags: N-terminal GST; dsDNA, one strand shown
# T8 sequence: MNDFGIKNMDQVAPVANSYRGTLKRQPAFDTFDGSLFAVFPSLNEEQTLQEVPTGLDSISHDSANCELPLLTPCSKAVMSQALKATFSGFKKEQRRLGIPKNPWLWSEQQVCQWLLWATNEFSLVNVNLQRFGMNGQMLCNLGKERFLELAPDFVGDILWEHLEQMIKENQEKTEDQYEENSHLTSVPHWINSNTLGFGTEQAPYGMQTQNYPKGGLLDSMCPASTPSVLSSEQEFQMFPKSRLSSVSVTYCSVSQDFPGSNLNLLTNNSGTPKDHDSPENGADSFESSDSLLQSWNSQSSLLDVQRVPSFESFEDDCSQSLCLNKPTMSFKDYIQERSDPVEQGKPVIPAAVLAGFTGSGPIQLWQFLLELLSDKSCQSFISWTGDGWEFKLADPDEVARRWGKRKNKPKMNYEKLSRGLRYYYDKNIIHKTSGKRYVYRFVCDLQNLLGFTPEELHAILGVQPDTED
# Method in brief: as §1
# SPDEF = target: T9, SPDEF (Homo sapiens, UniProt O95238 1-335); conditions: protein: recombinant; tags: N-terminal GST; dsDNA, one strand shown
# T9 sequence: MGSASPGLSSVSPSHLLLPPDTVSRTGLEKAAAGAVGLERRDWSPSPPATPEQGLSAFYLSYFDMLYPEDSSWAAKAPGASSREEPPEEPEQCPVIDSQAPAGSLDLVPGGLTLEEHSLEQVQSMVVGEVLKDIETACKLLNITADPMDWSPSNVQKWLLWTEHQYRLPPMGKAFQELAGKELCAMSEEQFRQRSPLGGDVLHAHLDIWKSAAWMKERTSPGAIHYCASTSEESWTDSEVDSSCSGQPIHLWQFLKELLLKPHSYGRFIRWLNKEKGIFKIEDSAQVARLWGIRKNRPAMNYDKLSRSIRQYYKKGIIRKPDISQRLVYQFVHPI
# Method in brief: as §1
# ETV7 = target: T10, ETV7 (Homo sapiens, UniProt Q9Y603 1-341); conditions: protein: recombinant; tags: N-terminal GST; dsDNA, one strand shown
# T10 sequence: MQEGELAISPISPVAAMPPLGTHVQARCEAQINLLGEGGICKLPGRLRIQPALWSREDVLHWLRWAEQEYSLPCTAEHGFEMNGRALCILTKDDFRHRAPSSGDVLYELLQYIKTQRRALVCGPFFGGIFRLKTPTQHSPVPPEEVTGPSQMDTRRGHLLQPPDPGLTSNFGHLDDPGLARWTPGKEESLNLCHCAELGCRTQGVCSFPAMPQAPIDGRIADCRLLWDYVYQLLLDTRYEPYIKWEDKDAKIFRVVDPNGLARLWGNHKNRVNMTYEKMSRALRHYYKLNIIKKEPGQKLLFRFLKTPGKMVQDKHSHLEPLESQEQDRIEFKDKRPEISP
# Method in brief: as §1
# ELF5 = target: T11, ELF5 (Homo sapiens, UniProt Q9UKW6-2 1-255); conditions: protein: recombinant; tags: N-terminal GST; dsDNA, one strand shown
# T11 sequence: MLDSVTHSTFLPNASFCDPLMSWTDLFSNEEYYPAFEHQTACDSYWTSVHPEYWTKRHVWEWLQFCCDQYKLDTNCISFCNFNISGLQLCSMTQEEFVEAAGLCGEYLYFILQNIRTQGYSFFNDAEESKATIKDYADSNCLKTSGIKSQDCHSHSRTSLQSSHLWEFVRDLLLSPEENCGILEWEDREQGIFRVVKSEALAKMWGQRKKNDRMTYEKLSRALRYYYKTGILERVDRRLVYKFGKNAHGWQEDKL
# Method in brief: as §1
# ETV3 = target: T12, ETV3 (Homo sapiens, UniProt P41162-2 1-143); conditions: protein: recombinant; tags: N-terminal GST; dsDNA, one strand shown
# T12 sequence: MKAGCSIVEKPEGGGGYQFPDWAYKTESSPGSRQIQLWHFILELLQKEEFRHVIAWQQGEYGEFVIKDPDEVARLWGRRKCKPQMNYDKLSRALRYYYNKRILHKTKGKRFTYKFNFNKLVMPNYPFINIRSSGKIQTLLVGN
# Method in brief: as §1
# ETV6 = ETV6 (Homo sapiens, UniProt P41212 1-452); conditions: protein: recombinant; tags: N-terminal GST; dsDNA, one strand shown
# ETV6, sequence (P41212 whole entry): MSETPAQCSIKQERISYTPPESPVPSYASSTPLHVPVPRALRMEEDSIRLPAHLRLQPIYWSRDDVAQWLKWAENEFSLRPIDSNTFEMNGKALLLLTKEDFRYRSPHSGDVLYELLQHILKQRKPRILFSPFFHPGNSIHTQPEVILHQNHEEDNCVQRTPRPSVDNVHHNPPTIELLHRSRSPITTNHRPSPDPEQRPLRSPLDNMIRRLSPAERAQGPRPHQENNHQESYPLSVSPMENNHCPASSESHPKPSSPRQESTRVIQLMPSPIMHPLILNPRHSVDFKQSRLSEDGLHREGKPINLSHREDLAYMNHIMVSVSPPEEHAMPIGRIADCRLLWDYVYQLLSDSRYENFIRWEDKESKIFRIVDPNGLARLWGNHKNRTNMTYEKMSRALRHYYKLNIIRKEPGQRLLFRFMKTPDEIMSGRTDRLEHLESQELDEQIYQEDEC
# Method in brief: as §1
sequence,measurement,setting,value
TCTTTT,binding signal,FEV,"1.44 fold enrichment (6-mer frequency, TF over GST control)"
same,binding signal,ETV5,"1.4 fold enrichment (6-mer frequency, TF over GST control)"
same,binding signal,HSF1,"1.66 fold enrichment (6-mer frequency, TF over GST control)"
same,binding signal,SPIC,"1.55 fold enrichment (6-mer frequency, TF over GST control)"
same,binding signal,ELF4,"1.54 fold enrichment (6-mer frequency, TF over GST control)"
same,binding signal,ELK4,"1.22 fold enrichment (6-mer frequency, TF over GST control)"
same,binding signal,ETV2,"1.42 fold enrichment (6-mer frequency, TF over GST control)"
same,binding signal,ELF3,"1.41 fold enrichment (6-mer frequency, TF over GST control)"
same,binding signal,CRX,"1.59 fold enrichment (6-mer frequency, TF over GST control)"
same,binding signal,ETV1,"1.47 fold enrichment (6-mer frequency, TF over GST control)"
same,binding signal,ERF,"1.46 fold enrichment (6-mer frequency, TF over GST control)"
same,binding signal,ETV3L,"1.54 fold enrichment (6-mer frequency, TF over GST control)"
same,binding signal,ETS2,"1.47 fold enrichment (6-mer frequency, TF over GST control)"
same,binding signal,SPDEF,"1.4 fold enrichment (6-mer frequency, TF over GST control)"
same,binding signal,ETV7,"1.56 fold enrichment (6-mer frequency, TF over GST control)"
same,binding signal,ELF5,"1.43 fold enrichment (6-mer frequency, TF over GST control)"
same,binding signal,ETV3,"1.5 fold enrichment (6-mer frequency, TF over GST control)"
same,binding signal,ETV6,"1.41 fold enrichment (6-mer frequency, TF over GST control)"
